Data as given in PubChem BioAssay.

Assays:
[1] = tested on: Botulinum neurotoxin type F light chain protease (Clostridium botulinum); experiment: Botulinum neurotoxin type F light chain protease inhibition, multiplex microsphere flow cytometry, validation set (AID 588459); conditions: multiplex microsphere protease substrate cleavage assay, at 10 µM, hits give high values
[2] = biological target: Botulinum neurotoxin type A (Clostridium botulinum) (UniProt P0DPI0); experiment: BoNT/A light chain protease inhibitors, biochemical, multiplex microsphere flow cytometry, validation set (AID 588460); conditions: at 10 µM, hits give high values
[3] = biological target: Lethal factor (Bacillus anthracis) (UniProt P15917); experiment: Lethal factor protease inhibitors, Bacillus anthracis, multiplex microsphere cleavage assay, validation set (AID 588461); conditions: flow cytometry, at 10 µM, hits give high values

Measured: inhibition

Cc1coc2cc3oc(=O)c(CCC(=O)O)c(C)c3cc12
inactive: [1] 3.6% | [2] -2% | [3] -2.2%

COc1cccc2c1C(=O)O/C2=C/c1ccc2c(c1)OCO2
inactive: [1] -0.9% | [2] -0.8% | [3] 2.1%

COc1ccc(Cl)cc1C(=O)NCCc1ccc(S(=O)(=O)NC(=O)NC2CCCCC2)cc1
inactive: [1] -1.1% | [2] -1.6% | [3] -9.4%

CCOc1ccc(OCCSc2nc3ccccc3[nH]2)cc1
inactive: [1] -6.7% | [2] -1.3% | [3] -1.8%

CC1(C)C(=O)OC(c2cccs2)C2(CCCCC2)C1=O (stereo not given)
inactive: [1] -2.1% | [2] -1.3% | [3] -6.2%

CCOC(=O)C1NN=C(C(=O)c2ccccc2)C1c1ccc(Cl)cc1 (stereo not given)
inactive: [1] 3% | [2] 1.4% | [3] 3.2%

C[C@]12CC[C@@H]3c4ccc(O)cc4[C@@H](O)C[C@H]3[C@@H]1CC[C@@H]2O
inactive: [1] 3.3% | [2] -0.4% | [3] 0.8%

Cc1oc2cc(O)cc(O)c2c(=O)c1-c1ccc2c(c1)OCCCO2
inactive: [1] 1.4% | [2] -0.4% | [3] -5.8%

O=C(CCC(=O)NCCO)NCCO
inactive: [1] 1.2% | [2] 0.4% | [3] 6.9%

Cc1cc(OC(C(=O)O)c2ccccc2)c2c(C)c(Cc3ccccc3)c(=O)oc2c1 (stereo not given)
inactive: [1] 2% | [2] -0.1% | [3] 1.7%

CCOC(=O)[C@H](CCc1ccccc1)N[C@@H](C)C(=O)N1CCC[C@H]1C(=O)O
inactive: [1] 3.5% | [2] 0.2% | [3] 3.9%

COc1cc2ccc(=O)oc2c(O)c1OCC=C(C)C
inactive: [1] -4.9% | [2] 1.4% | [3] 1.2%

COc1ccc2[nH]c3c(c2c1)CCNC3C1CC=C(C)CC1 (stereo not given)
inactive: [1] -1.7% | [2] 0.2% | [3] 3.8%

O=C(NO)c1ccccc1O
inactive: [1] 3.3% | [2] 2% | [3] -4%

CCOCc1cc(C)[nH]c(=O)c1C#N
inactive: [1] -0.2% | [2] 2.8% | [3] 2%

O=C(Nc1cccc(-c2nc3ncccc3o2)c1)c1ccccc1
inactive: [1] 2.8% | [2] -0.9% | [3] -1.6%

Cc1ccc(C)c(OCCCC(C)(C)C(=O)O)c1
inactive: [1] 1.7% | [2] -0.3% | [3] 1.8%

COc1ccc(/C=C2\CCn3c2nc2cc(C(=O)O)ccc2c3=O)cc1OC
inactive: [1] 1.4% | [2] 1% | [3] 8%

O=C(OCCN1CCOCC1)c1cccs1
inactive: [1] -2.8% | [2] -0.9% | [3] -1.2%

Cc1ccc(S(=O)(=O)NC(=O)Nc2cc(C)ccc2F)cc1
inactive: [1] 3% | [2] -0.1% | [3] -4.1%

O=[N+]([O-])c1ccc2cn[nH]c2c1
inactive: [1] 2.9% | [2] -0.5% | [3] 4%

Cc1ccc(C2CC(=O)C(C=NCCN3CCN(C(=S)Nc4ccccc4)CC3)=C(O)C2)cc1 (stereo not given)
inactive: [1] -0.8% | [2] 0.1% | [3] 5.4%

CCOC(=O)c1cc2c(nc1N)CC(C)(CC)OC2 (stereo not given)
inactive: [1] 3.5% | [2] 1% | [3] -2.4%

COC(=O)C1=C(C)NC(C)=C(C(=O)OCCN(C)Cc2ccccc2)C1c1cccc([N+](=O)[O-])c1 (stereo not given)
inactive: [1] -2.1% | [2] -0.8% | [3] -3.7%

Cc1cccc(C2=N/C(=C\c3cccnc3)C(=O)O2)c1
inactive: [1] -1.1% | [2] 1.9% | [3] 3.7%

CC1=NN(c2ccccc2)C(=O)C1
inactive: [1] 1.1% | [2] -3% | [3] 1.8%

Cc1cc(-c2ccccc2)nnc1NCCN1CCOCC1
inactive: [1] -0.7% | [2] -0.4% | [3] -2.3%

O=C(O)/C=C/c1cnc[nH]1
inactive: [1] 1.9% | [2] -0.2% | [3] -0.5%

COc1ccc2nc(C)cc(Nc3ccccc3O)c2c1
inactive: [1] 1% | [2] 1% | [3] -1.4%

O=C1CC(c2ccc(F)cc2)Cc2nc(NCC3CCCO3)ncc21 (stereo not given)
inactive: [1] -1% | [2] 0.1% | [3] -6.1%

O=C(O)CCCNc1ccc(S(=O)(=O)Nc2ccccc2C(=O)O)cc1C(=O)O
inactive: [1] 1.6% | [2] 1.7% | [3] 10%

CC(=O)Oc1ccc(C(c2ccc(OC(C)=O)cc2)c2ccccn2)cc1
inactive: [1] 1.2% | [2] -0.3% | [3] -2.2%

COc1ccc(C(=O)CC2OC(=O)c3c2ccc(OC)c3OC)cc1 (stereo not given)
inactive: [1] 0.2% | [2] 0.7% | [3] 3.4%

CC12CCC(C(=O)NNc3ccccc3)(C(=O)C1=O)C2(C)C (stereo not given)
inactive: [1] 1.1% | [2] 0.4% | [3] -3.4%

Cc1ccc(N2C(=O)c3ccccc3C2=O)cc1C
inactive: [1] -0.3% | [2] 0.5% | [3] -0.8%

COc1ccccc1C(CC(=O)Nc1ccccc1C)c1ccc(OC(C)C)cc1 (stereo not given)
inactive: [1] -0.1% | [2] -0.8% | [3] -7.4%

O=C(O)C1CSC(c2ccc3c(c2)OCO3)N1 (stereo not given)
inactive: [1] 3.1% | [2] 1.1% | [3] -0.7%

CC[C@H]1OC(=O)[C@H](C)[C@@H](O[C@H]2C[C@@](C)(OC)[C@@H](O)[C@H](C)O2)[C@H](C)[C@@H](O[C@@H]2O[C@H](C)C[C@H](N(C)C)[C@H]2O)[C@](C)(O)C[C@@H](C)[C@@H]2N[C@@H](COCCOC)O[C@H]([C@H]2C)[C@]1(C)O
inactive: [1] 3.3% | [2] 0.7% | [3] -1.4%

CSc1ccc(CN2CCN(CCC(C)C)C(CCO)C2)cc1 (stereo not given)
inactive: [1] 2.2% | [2] 0.1% | [3] -3.3%

CCCc1cc(C(N)=S)ccn1
inactive: [1] 1.8% | [2] 1.2% | [3] -7.7%

COc1ccc(C(=O)N2c3cc4c(cc3C(C)=CC2(C)C)OCO4)cc1
inactive: [1] 3.7% | [2] 0% | [3] 4%

CC(C)=CCC/C(C)=C/CC/C(C)=N/O
inactive: [1] -1.6% | [2] -0.4% | [3] 4.1%

O=C(Nc1cccc(Oc2c(F)c(F)c(F)c(F)c2F)c1)N1C[C@@H]2C[C@@H](C1)c1cccc(=O)n1C2
inactive: [1] 2.7% | [2] 1.4% | [3] 7.2%

COc1ccc(N2C(=O)[C@@H]3Cc4ccccc4CN3C2=O)cc1
inactive: [1] 1.7% | [2] 0.4% | [3] -0.7%

O=C(NCCc1cccc(F)c1)[C@@H]1CSC2c3ccccc3C(=O)N21 (stereo not given in full)
inactive: [1] 0.2% | [2] -0.3% | [3] 0.6%

CCOC(=O)c1cccc(P(C)(C)=O)c1
inactive: [1] -1.1% | [2] -0.5% | [3] -5%

CCc1nc2ccccc2n1Cc1ccc(OC)c(OC)c1
inactive: [1] -1.2% | [2] 0.6% | [3] 0.6%

CN1CCc2c(n(CC(O)CN(CCO)CCO)c3ccccc23)C1=O (stereo not given)
inactive: [1] -0.1% | [2] 0.2% | [3] -3.6%

C(=C\c1ccccc1)/CN1CCN(C(c2ccccc2)c2ccccc2)CC1
inactive: [1] -0.8% | [2] -1.7% | [3] -9.2%

CC(=O)OCC(=O)[C@H]1CC[C@H]2[C@@H]3CC=C4C[C@@H](O)CC[C@]4(C)[C@H]3CC[C@]12C
inactive: [1] -1.9% | [2] -1.3% | [3] -7.4%

O=C(NCCC(c1ccccc1)c1ccco1)c1cccs1 (stereo not given)
inactive: [1] 3.1% | [2] -2.7% | [3] 3%

CC1(C)CC(C(CC(=O)O)c2ccccc2)CCO1 (stereo not given)
inactive: [1] 0.4% | [2] -0.2% | [3] -7.8%

COc1ccc2oc(=O)c(C(=O)Nc3ccccc3-c3ccccc3)cc2c1
inactive: [1] 3.1% | [2] 0.3% | [3] -1.6%

Cc1ccc(C(=O)Nc2ccccc2C(=O)NC(C(=O)O)C(C)C)cc1 (stereo not given)
inactive: [1] 4.4% | [2] 0.5% | [3] -2%

O=C1CCCC(=O)C1=Cc1c[nH]c2ccccc12
inactive: [1] 3% | [2] 0.4% | [3] -6.4%
